Source: PubChem BioAssay
Compounds with a hit are over-represented: about 9% of the library has one in this group of screens.
ALOX12 inh: Primary qHTS assay for inhibitors of human arachidonate 12S-lipoxygenase (ALOX12): Round 2. purified 12hLO, xylenol orange hydroperoxide absorbance. 1.1% of 580,000 active. AID 1671190, 2021. Potency, µM (titrated, usually from 108 µM), for inactives: at the highest dose activity change, negative = inhibition, usual class: inhibitors; note: % is set by controls: 0 for no effect and ±100 for the full control effect
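Purified human 12hLO (150 nM final) in 25 mM Hepes, 0.01% Triton X-100, pH 7.0 was preincubated 15 min at room temperature with compound. Then 40 uM arachidonic acid was added, 30 min. Hydroperoxide was read by Fe-XO absorbance ratio 573/405 nm.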
HP1b binding inh: HTS for Inhibitors of HP1-beta Chromodomain Interactions with Methylated Histone Tails; Potency, µM (titrated, usually from 114 µM), inactives show at the top dose activity change, negative = inhibition, most hits filed as inhibitors; AlphaScreen HP1-beta / biotin-H3K9me3 peptide binding; 0.56% of 390,000 active; note: nearly all actives have a fitted effect of over 70% in size
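Compound inhibition of the preformed complex between 50 nM HP1-beta and 50 nM biotinylated H3K9me3 peptide was read by AlphaScreen. Buffer was PBS pH 7.4 with 0.01% Tween-20. Incubations ran 30 min at room temperature, with 10 ug/mL donor/acceptor beads.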
G9a inh: qHTS Assay for Inhibitors of Histone Lysine Methyltransferase G9a. Histone-lysine N-methyltransferase EHMT2 (Homo sapiens), Q96KQ7. G9a H3K9 monomethylation, AlphaScreen, 2 h. Potency, µM (titrated, usually from 102 µM), for inactives: at the highest dose activity, negative = inhibition, actives largely listed as inhibitors. 8.8% of 350,000 active; note: % is set by controls: 0 for no effect and ±100 for the full control effect; nearly all actives have a fitted effect of over 75% in size
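Readings reflect AlphaScreen signal from monomethyl-H3K9 antibody detection. HMT at 20 nM; substrate b-H3K9 500 nM; cofactor SAM 20 uM; 2 h RT reaction; compounds tested as titrations in qHTS with 15 min preincubation.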
BAZ2B inh: qHTS Assay for Inhibitors of BAZ2B | Bromodomain adjacent to zinc finger domain protein 2B (Homo sapiens), Q9UIF8 | 4.4% of 360,000 active | AlphaScreen BAZ2B-H3K14Ac peptide displacement | Potency, µM (highest dose often 114 µM), for the others: at the top dose activity change, negative = inhibition, most hits filed as inhibitors; note: % is set by controls: 0 for no effect and ±100 for the full control effect; nearly all actives have a fitted effect of over 60% in size
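Complex of BAZ2B and biotin-H3K14Ac (50 nM apiece) forms over 30 min at RT, then faces library compounds up to 110 uM for another 30 min; AlphaScreen beads added, 20 min dark incubation, luminescence read.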
PLK1 PBD block: qHTS for Inhibitors of PLK1-PDB (polo-like kinase 1 - polo-box domain): Primary Screen; Potency, µM, for inactives: max response, negative = inhibition, most hits filed as inhibitors; AID 720504, 2013; Plk1 PBD binding of FITC phosphopeptide, fluorescence polarization; 2.8% of 360,000 active; Serine/threonine-protein kinase PLK1 (Homo sapiens), P53350; note: series mostly up to about 57 µM; % is set by controls: 0 for no effect and ±100 for the full control effect; nearly all actives have a fitted effect of over 65% in size
JMJD2A Tudor inh: qHTS Assay for Inhibitors of JMJD2A-Tudor Domain; Lysine-specific demethylase 4A (Homo sapiens), O75164; AlphaScreen JMJD2A-Tudor / H3K4me3 peptide binding; Potency, µM (series often up to 114 µM), for the others: at the highest dose activity change, negative = inhibition, actives largely listed as inhibitors; 4.4% of 390,000 active; AID 504339, 2011; note: % is set by controls: 0 for no effect and ±100 for the full control effect; nearly all actives have a fitted effect of over 50% in size
* hit, by the source's call; ? = inconclusive; . = no result given; [ ] = another dose, or the depositor's remark. Calls come from the whole dose curve; as a rule, active = well fitted curve in the direction sought with a large enough effect; inconclusive = small, poorly fitted or top-dose-only effect, or another doubt; inactive = no such curve, though single readings can be large; an effect the other way counts as inactive or inconclusive. Potency is the fitted concentration of half-maximal effect.

SMILES | ALOX12 inh | HP1b binding inh | G9a inh | BAZ2B inh | PLK1 PBD block | JMJD2A Tudor inh
COc1ccc(NC(=O)CC(C)CC(=O)NCc2ccccc2)c(OC)c1 (stereo unspecified) | 0.0% | 29.4% | 20.1% | 0.6% | -4.9% | -12.5%
COC(=O)c1[nH]c2ccc(C)cc2c1NC(=O)Nc1ccccc1OC | -9.2% | 12.7% | 39.8µM* | 2.6% | -7.6% | -5.8%
C#CCOCCOCCOCCNc1nc(N2CCN(C(=O)C([C@@H](C)O)n3cc([C@@H](N)CCCCN)nn3)CC2)nc(N2CCN(C(=O)[C@H](CCCN=C(N)N)n3cc(C(N)[C@@H](C)CC)nn3)CC2)n1 (stereo partly specified) | . | 18.6% | . | . | -11.1% | 56.2µM*
O=C(NCC(c1cccnc1)N1CCc2ccccc21)c1ccc(F)c(F)c1 (stereo unspecified) | -0.1% | 28.6% | 2.5%[59 µM] | -0.4% | . | -11.2%
CCc1cccc(OCCCn2ccnc2)c1 | ? | 50.1µM* | 15.8µM* | 31.6µM* | -1.5% | 12.6µM*
N=C1/C(=C\c2ccc(-c3ccc(C(=O)O)cc3)o2)C(=O)N=C2SC=C(c3ccccc3)N12 | ? | 15.8µM* | . | 4.47µM* | ? | 14.1µM*
CCN(CC)C(=O)C1CCCN(Cc2ccc(N(C)C)cc2)C1 (stereo unspecified) | -4.8% | ? | 14.1µM* | 31.6µM* | 6.0% | 44.7µM*
Cc1cccc2cc3c(N)c(C(=O)N4CCOCC4)sc3nc12 | 25.1µM* | 24.5% | ? | -38.2%[57.1 µM] | -8.3% | ?
O=C(NCc1nnc(SCC(=O)N2CCCC2)o1)c1ccc(F)cc1 | -1.2% | 31.9% | 110.1% | 14.1% | -4.5% | -13.9%
O=C(CCC1NC(=O)N(CCc2c[nH]c3ccc(F)cc23)C1=O)NC1CC1 (stereo unspecified) | -21.4% | . | . | . | . | .
O=C(C(=O)N1CCN(c2ccccc2F)CC1)c1c[nH]c2ccccc12 | ? | 7.4% | -8.0% | -12.0% | -8.2% | -14.7%
COc1ccc(/C=C/C(=O)O)cc1S(=O)(=O)N1CCCCC1 | -19.4% | 46.4% | . | -30.1% | -2.8% | -3.6%
CCOC(=O)N1CCN(C(=O)COC(=O)Cc2ccc(OC)cc2)CC1 | 12.1% | -0.3% | 12.1% | 10.5% | -13.7% | -9.2%
Cc1ccc(N(CC(=O)N2CCN(c3ccc(Cl)cc3)CC2)S(=O)(=O)c2c(C)nn(C)c2C)cc1 | -6.6% | 27.8% | 8.1%[59 µM] | . | . | 2.3%
CC1=C(c2cccc(Cl)c2)S(=O)(=O)NC1=NCc1ccccc1C | -18.9% | 57.5% | -35.8%[59 µM] | 22.4% | . | -10.9%
Cc1cccc(-c2nc(S(=O)(=O)c3ccc(F)cc3)c(N3CCN(c4ccccc4)CC3)o2)c1 | -4.9% | -17.7% | -5.2%[59 µM] | ? | . | ?
CC(=O)c1ccc(NC(=O)c2cc(CC(C)C)nc3ccccc23)cc1 | 67.3% | 34.6% | 0.8% | -23.4% | -11.9% | -7.4%
O=C(COc1ccccc1[N+](=O)[O-])c1ccccc1 | -7.0% | 9.2% | 4.6%[59 µM] | -21.3% | -12.7% | -24.9%
O=C(COc1cccc2c1CCN(Cc1ccc(Br)cc1)C2=O)N1CCOCC1 | -4.8% | 29.6% | 1.6% | -17.2% | -4.1% | -11.0%
CCn1cc(C(=O)NCc2ccco2)c(=O)c2cc(F)c(N3CCN(C(=O)c4ccco4)CC3)cc21 | 36.3% | 24.1% | 14.1µM* | 56.2µM* | -13.7% | -30.1%
Cc1ccc(C)c(CSc2nnc(C)n3c2cc2sccc23)c1 | -36.5% | 30.6% | -8.4%[59 µM] | -13.8% | . | -12.5%
CCCC(=O)n1nc(-c2cccs2)nc1NCc1ccc(C)o1 | -51.0% | . | . | . | . | .
CCNc1ccc2noc3c2c1C(=O)c1ccccc1-3 | -6.7% | ? | ? | 31.6µM* | 1.06µM* | ?
Cc1ccccc1-c1csc(C(O)(c2ccccc2)C(F)(F)F)n1 (stereo unspecified) | 44.7µM* | . | . | . | 2.4% | .
O=C(Nc1ccc(N2CCOCC2)c2nonc12)C1CCCC1 | -11.5% | ? | ? | ? | 18.9µM* | -16.0%[11.4 µM]
SMILES | ALOX12 inh | HP1b binding inh | G9a inh | BAZ2B inh | PLK1 PBD block | JMJD2A Tudor inh
Cc1ccc(C(=O)NCC2CCCO2)cc1N1CCCC1=O (stereo unspecified) | 5.6% | -7.0% | . | -0.6% | 26.7µM* | -11.5%[11.4 µM]
CC(=O)c1ccc(Cc2cnc(N)s2)cc1 | 1.5% | 18.6% | -4.8%[12.7 µM] | 0.2% | -1.9% | -25.7%
COc1ccccc1OCc1ccc(C(=O)N/N=C/c2ccco2)cc1 | -13.7% | 17.3% | 6.8% | -8.1% | -5.6% | -15.1%
Cc1ccc(OCC(=O)NCCNC(=O)c2ccncc2)cc1 | 0.1% | -0.4% | 12.8% | 9.4% | -18.0% | -9.8%
COc1ccc(S(=O)(=O)NCc2ccccn2)cc1OC | ? | 13.2% | -46.8%[12.7 µM] | ? | -5.0% | -16.3%
CCC(C)c1ccc(NC(=S)Nc2ccc(OC)cc2C)cc1 (stereo unspecified) | ? | -22.4% | 4.47µM* | -5.3% | -20.1% | -25.7%
COc1cc(CN2CCc3c([nH]c4ccccc34)C2)cc(OC)c1 | ? | ? | 31.6µM* | 35.5µM* | 8.44µM* | 7.94µM*
Brc1ccccc1OCCCCCN1CCOCC1 | ? | ? | 39.8µM* | 56.2µM* | -5.5% | 4.47µM*
Cc1ccc(C(=O)NNS(=O)(=O)c2ccccc2[N+](=O)[O-])cc1 | ? | 6.5% | ? | -1.4% | 26.7µM* | ?
CCn1cc(C(=O)O)c(=O)c2cc(F)c(N3CCN(C(=O)Nc4ccccc4)CC3)cc21 | 8.0% | 16.1% | 39.8µM* | -6.7% | -7.0% | 22.4µM*
O=C(NCc1ccccc1)c1sc(=S)n2c1[nH]c(=O)c1ccccc12 | ? | -22.4% | 28.2µM* | 44.7µM* | ? | ?
Nc1nnc(CSCc2ccc(F)cc2)s1 | -28.4% | ? | ? | -2.8% | 18.9µM* | -6.5%
O=C(/C=C/Nc1ccc(F)cc1F)c1cccs1 | -23.8% | 21.1% | 14.1µM* | -0.8% | -0.4% | -18.9%
CN(Cc1cnn(C)c1)C(=O)CC1C(=O)NCCN1Cc1cccc(Oc2ccccc2)c1 (stereo unspecified) | 1.3% | 8.1% | 25.1µM* | -20.5% | -20.0% | -22.4%
CCCCCCCCN1C(=O)[C@H](CC(=O)NCCC(C)C)C[C@@]2(C(=O)OCC)CCC=C12 | -28.5% | . | . | . | -2.4% | .
